Test [1] deals with Human papillomavirus type 1a protein E7 (residues 44-93). Description: HPV1a E7 fragment binders on microarrays, primary screen, biochemical, small-molecule microarray, residues 44-93, 635 nm fluorescence (AID 1108).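 Note: E7 fragment applied at 1 µg/mL in TBST for 1 h at 4 C; score combines spot fluorescence with its signal to noise ratio.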 Particulars: small-molecule microarray binding, fluorescence 635 nm; higher = more signal.
The nature of test [2]: modulators of HCV replicon luciferase signal, primary screen, HCV replication inhibitor project, Huh7 cells, luciferase reporter (AID 1109).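 Note: huh7 hepatoma cells harbouring a luciferase neomycin HCV replicon reporter; luciferase luminescence as measure of HCV replicon replication; test concentration not given here.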 To be noted: 48 h, higher = more signal. On the technique in general: A replicon is a self-replicating genome or part of one, used to study replication in cells.
Test [3] has as its target Left-right determination factor 2 (Homo sapiens) (UniProt O00292). Description: LEFTY2 binders on small-molecule microarrays, primary screen, biochemical, small-molecule microarray, 635 nm fluorescence scan (AID 1110). Particulars: LEFTY2 binding, higher = more signal.
In test [4] the target is Calmodulin-1 (Homo sapiens) (UniProt P0DP23). Description: CALM1 binders on microarrays, EGTA buffer, profiling panel, biochemical, small-molecule microarray, Cy5-labelled CALM1 (AID 1111).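 Note: labelled calmodulin applied in Tris saline Tween buffer holding calcium plus EGTA and DTT.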 To be noted: Cy5-CALM1 binding fluorescence, higher = more signal.
Test [5] shares this target. Put plainly: calcium-bound CALM1 binders on microarrays, profiling panel, artefact control for SMM control-protein annotation, biochemical, small-molecule microarray, Cy5-labelled CALM1, plus calcium (AID 1112).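 Note: score merges spot fluorescence with signal to noise from triplicate slides.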 Particulars: Cy5-CALM1 binding fluorescence, higher = more signal.
Test [6] is described as follows: small-molecule microarray binders of probe aWnt5a, primary screen, biochemical, biotinylated probe, 635/667 nm fluorescence (AID 1113).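 Note: score merges 667 nm fluorescence intensity with signal-to-noise per printed feature.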 To be noted: higher = more signal.
Test [7] is described as follows: small-molecule microarray binders of probe aShh, primary screen, biochemical, biotinylated probe, 635/667 nm fluorescence (AID 1114).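 Note: probe is biotin-labelled aShh protein from a stem cell growth factor screen; measures binding of labelled protein to compounds printed on the slide; score merges feature fluorescence at 667 nm with signal-to-noise.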 To be noted: higher = more signal.
A short description of test [8]: small-molecule microarray binders of probe aNog, primary screen, biochemical, biotinylated probe, 635/667 nm fluorescence (AID 1115).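 Note: probe is biotinylated aNog protein used at 0.15 µg/mL for 1 h at 4 C; z-score combines 667 nm fluorescence of each spot with its signal to noise.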 Particulars: higher = more signal.
The target in test [9] is Torsin-1A-interacting protein 1 (Homo sapiens) (UniProt Q5JTV8). Put plainly: LAP1 binders from COS7 cell lysate, primary screen, small-molecule microarray, 635/667 nm fluorescence (AID 1116). To be noted: COS7-hLAP1 lysate binding, 635 nm fluorescence, higher = more signal.
Sequence of Torsin-1A-interacting protein 1 (Homo sapiens) (Q5JTV8 whole entry, looked up): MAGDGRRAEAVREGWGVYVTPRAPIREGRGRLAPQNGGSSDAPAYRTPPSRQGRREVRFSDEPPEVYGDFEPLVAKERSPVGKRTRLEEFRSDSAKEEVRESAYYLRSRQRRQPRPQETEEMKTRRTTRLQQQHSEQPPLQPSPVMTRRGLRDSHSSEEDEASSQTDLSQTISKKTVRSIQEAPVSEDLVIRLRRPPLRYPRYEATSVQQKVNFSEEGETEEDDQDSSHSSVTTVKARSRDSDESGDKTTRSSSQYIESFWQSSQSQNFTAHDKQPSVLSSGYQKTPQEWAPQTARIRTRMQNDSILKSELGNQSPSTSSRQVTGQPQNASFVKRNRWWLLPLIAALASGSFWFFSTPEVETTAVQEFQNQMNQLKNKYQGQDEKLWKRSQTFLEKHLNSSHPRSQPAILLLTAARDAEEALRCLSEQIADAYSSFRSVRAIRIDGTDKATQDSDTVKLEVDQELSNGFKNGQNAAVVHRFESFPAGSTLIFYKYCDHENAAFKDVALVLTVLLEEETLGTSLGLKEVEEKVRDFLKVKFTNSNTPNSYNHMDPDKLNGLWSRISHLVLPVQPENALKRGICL
Test [10] has as its target Alpha-bungarotoxin (Bungarus multicinctus) (UniProt P60615). Description: alpha-bungarotoxin binders on microarray, profiling panel, artefact control for SMM control protein annotation, biochemical, small-molecule microarray, Alexa647 label, 635/667 nm fluorescence (AID 1117). To be noted: alpha-BTX-A647 binding fluorescence, higher = more signal.

This note sets out measurements from PubChem BioAssay.

Sequence of Left-right determination factor 2 (Homo sapiens) (O00292 whole entry, looked up): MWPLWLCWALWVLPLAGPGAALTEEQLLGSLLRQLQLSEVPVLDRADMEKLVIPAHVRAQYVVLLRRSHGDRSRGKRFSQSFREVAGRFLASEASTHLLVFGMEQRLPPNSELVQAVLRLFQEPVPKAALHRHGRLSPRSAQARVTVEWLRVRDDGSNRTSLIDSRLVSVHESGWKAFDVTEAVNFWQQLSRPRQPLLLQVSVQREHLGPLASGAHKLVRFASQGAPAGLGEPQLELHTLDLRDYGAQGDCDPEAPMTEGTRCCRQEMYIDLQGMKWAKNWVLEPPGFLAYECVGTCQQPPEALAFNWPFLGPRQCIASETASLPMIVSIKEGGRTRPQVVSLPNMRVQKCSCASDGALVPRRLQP
Sequence of Alpha-bungarotoxin (Bungarus multicinctus) (P60615 whole entry, looked up): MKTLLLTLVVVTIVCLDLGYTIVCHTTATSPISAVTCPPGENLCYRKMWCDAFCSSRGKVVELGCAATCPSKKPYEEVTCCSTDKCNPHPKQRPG

As for `CC(CO)N1C(=O)[C@]2(C)C3C(=O)OCCC/C=C\[C@H]3OC23C=CCN(c2ccc(Cl)cc2)C(=O)[C@@H]13` (stereo not given in full), the composite z-score in [1] is -0.886; in [3] it was -0.945; in [4], -0.275; in [5], 0.079; in test [6], -0.0573; in test [7] it was -0.243. For the same molecule, the composite z-score in [8] was -0.318; in [9] it was -0.549; in test [10], -0.358. Moreover, the z-score in [2] amounted to 0.636.

Regarding `Oc1ccc2cc[n+](Cc3cc4c(cc3Br)OCO4)cc2c1`, the composite z-score in test [1] is -1.22; in test [3], -0.929; in test [4] it was -0.489; in [5], 0.446; in test [6], -0.1; in test [7], -0.0769. Further, the composite z-score was -0.0546 in test [8], -0.346 in test [9] and -0.791 in test [10]. Besides, the z-score in test [2] came to 1.65.

For `CC(=O)NCCCC[C@@H]1NC(=O)[C@@H]2C[C@H](C(=O)NCCCCCN)[C@H](c3cccc(OCCO)c3)N2C1=O`, the composite z-score in [1] amounted to 0.794; in test [3], 0.736; in test [4], 1.09; in [5], 0.634; in test [6], 0.0546; in test [7] it was 0.663. The composite z-score amounted to 0.489 in [8], 1.03 in test [9] and 1.16 in test [10]. Besides, in test [2], the z-score was -0.0844.

As to `CCCCC(CC)C(O)C1C=CC2C(=O)N(c3ccccc3)C(=O)C2N1Nc1ccc(C#N)cc1` (stereo not given), the composite z-score was 1.44 in [1]; 0.111 in test [3]; 1.35 in test [4]; 0.467 in test [5]; 0.267 in [6]; 0.348 in test [7]. The composite z-score in [8] stood at 1.97; in test [9] it was 0.336; in [10] it was 1.45. Moreover, in test [2], the z-score is -0.67.

For the molecule `CCOC(=O)C1=C[C@@H](c2ccccc2)N(S(=O)(=O)c2ccc(C)cc2)[C@H]1c1ccc(OC)cc1`, the composite z-score in test [1] amounted to 0.796; in [3], 0.976; in test [4] it was 1.6; in [5], 0.736; in test [6], 0.661; in [7], 0.926. Further, the values for the composite z-score in [8], in test [9] and in [10] were 1.25, 0.118 and 1.24, respectively. In addition, the z-score in test [2] was -1.92.

`CN1C(=O)C2C=CC(C(O)c3cccn3C)N(Nc3ccc([N+](=O)[O-])cc3[N+](=O)[O-])C2C1=O` (stereo not given): the composite z-score was 0.0443 in test [1]; -0.135 in test [3]; 1.08 in [4]; 0.212 in test [5]; 0.0357 in test [6]; 0.496 in test [7]. Besides, the composite z-score was 0.31 in test [8], -0.0083 in [9] and 0.401 in test [10]. In [2], this molecule returned a z-score of -0.0091.

As to `O=C1N(Cc2ccccc2)c2ccccc2C[C@]12N=C(c1ccc(OCCCO)cc1)O[C@@H]2c1ccccc1`, the composite z-score was 0.732 in test [1]; 0.133 in [3]; 0.51 in [4]; -0.249 in test [5]; -0.0179 in [6]; -0.332 in test [7]. Also, the composite z-score in [8] was -0.356; in test [9] it was -0.0883; in test [10], 0.743. For the same molecule, the z-score in test [2] is -3.02.

As for `O=C1C[C@]2(c3ccc([N+](=O)[O-])cc3)C(=O)N(C3CC3)c3cc(CO)ccc3[C@H]2N1CC12CC3CC(CC(C3)C1)C2`, the composite z-score was 0.471 in test [1]; -1.6 in test [3]; -0.448 in [4]; -0.87 in [5]; -0.148 in test [6]; -0.124 in [7]. The composite z-score was 0.632 in test [8], -0.604 in test [9] and -0.444 in test [10]. In [2], this molecule had a z-score of -0.479.

Take `COCCOC(=O)N1C(=O)[C@@]2(c3cc(C#CCC(C(=O)OC)C(=O)OC)ccc31)[C@H](c1ccc(OCCO)cc1)N1[C@H](c3ccccc3)[C@H](c3ccccc3)OC(=O)[C@H]1[C@@H]2C(=O)N1CCc2cc(OC)c(OC)cc2C1`: the composite z-score is 1.42 in test [1]; 0.52 in test [3]; 1.01 in test [4]; 0.182 in test [5]; -0.072 in test [6]; 0.123 in [7]. The composite z-score in test [8] was 0.353; in test [9] it was 1.05; in test [10] it was 1.68. The molecule further showed a z-score in test [2] of -0.919.

As for `COCCOC(=O)N1C(=O)[C@@]2(c3cc(C#CCCO)ccc31)[C@H](C(=O)Nc1nc3ccccc3s1)[C@H]1C(=O)O[C@H](c3ccccc3)[C@H](c3ccccc3)N1[C@@H]2c1ccc(O)cc1`, the composite z-score in test [1] was 1.16; in test [3], 1.09; in test [4], 0.999; in test [5], -0.237; in test [6], -0.0445; in test [7] it was 0.191. Also, the composite z-score is 0.566 in [8], 0.549 in [9] and 1.6 in test [10]. In [2], the z-score was -1.65.

With `CCOC(=O)C[C@H]1[C@H](OC(=O)c2ccc(-c3ccccc3)cc2)[C@@H](NC(=O)CC(C)C)c2cc(OCCCO)ccc2N1C(=O)c1ccc2ccccc2n1`, the composite z-score is 0.903 in test [1]; 0.218 in [3]; 0.326 in test [4]; -0.631 in test [5]; -0.0678 in [6]; 0.0723 in test [7]. Moreover, the composite z-score in test [8] was 0.39; in test [9] it was -0.289; in test [10], 0.0623. In addition, the z-score in [2] is -1.3.

`COc1cc(OC)c(C(O)C2C=CC3C(=O)N(Cc4ccccc4)C(=O)C3N2n2cnnc2)cc1Br` (stereo not given): the composite z-score is 1.36 in test [1]; -0.6 in test [3]; 0.181 in test [4]; 0.595 in [5]; 0.0173 in [6]; -0.131 in [7]. The composite z-score in test [8] came to 0.665; in [9] it was 0.781; in [10] it was 0.871. This molecule also registered a z-score in test [2] of -1.61.

As to `COC(=O)[C@@]1(Cc2ccc(F)cc2)[C@H]2c3cc(C(=O)N4CCCC4)n(CCc4c[nH]c5ccccc45)c3C[C@H]2CN1C(=O)c1ccccc1`, the composite z-score amounted to 1.42 in test [1]; 0.304 in test [3]; 1.45 in test [4]; 1.31 in test [5]; 0.0718 in test [6]; 0.582 in test [7]. Moreover, the composite z-score was 2.08 in test [8], 1.63 in test [9] and 1.89 in [10]. In test [2], this molecule returned a z-score of -1.52.

For the molecule `O=C1C2C=CC(C(O)C3CC=CCC3)N(Nc3ccccc3)C2C(=O)N1c1ccccc1` (stereo not given), the composite z-score was 1.44 in test [1]; 0.0066 in test [3]; 1.08 in [4]; -0.0425 in test [5]; -0.098 in test [6]; 0.128 in [7]. Besides, the composite z-score in test [8] is 0.821; in test [9], 0.946; in test [10], 1.78. Also, the z-score in [2] is -0.463.

As for `C=CC[C@@]1(C(=O)NCCCOC)N=C(c2ccc(OCCCO)cc2)O[C@@H]1c1ccccc1N=[N+]=[N-]`, the composite z-score in test [1] is 1.44; in test [3], -0.553; in test [4], 0.968; in test [5], -0.105; in test [6], -0.0519; in test [7], 0.0639. The composite z-score in test [8] amounted to 0.291; in [9], 0.905; in [10] it was 0.767. In addition, the z-score in test [2] was -1.09.

With `C=CCNC(=O)[C@@H]1[C@H]2C(=O)O[C@H](c3ccccc3)[C@H](c3ccccc3)N2[C@H](c2ccc(OCCO)cc2)[C@@]12C(=O)N(C(=O)OCCOC)c1ccc(C#Cc3ccc(OC)cc3)cc12`, the composite z-score is 1.01 in [1]; 0.399 in test [3]; 1.6 in [4]; 0.169 in test [5]; -0.27 in [6]; -0.291 in test [7]. The composite z-score in test [8] is -0.272; in [9], 0.229; in test [10], 1.22. The molecule also had a z-score in [2] of -1.14.

With `NC(=O)NCC#Cc1ccc2c(c1)[C@]1(C(=O)N2)[C@H](c2ccccc2OCCO)N2[C@H](c3ccccc3)[C@H](c3ccccc3)OC(=O)[C@H]2[C@@H]1C(=O)O`, the composite z-score in test [1] was 1.27; in test [3], -0.351; in test [4], 0.505; in test [5], 0.629; in test [6], -0.169; in test [7] it was -0.0035. Moreover, the composite z-score is -0.359 in test [8], 0.299 in [9] and 0.589 in test [10]. Also, the z-score in test [2] was -0.331.

On to `CCOC(=O)C[C@H]1[C@H](OC(=O)c2ccccc2-c2ccccc2)[C@@H](NC(=O)c2ccc3ccccc3n2)c2cc(OCCCO)ccc2N1C(=O)Cc1ccc(OC)cc1`, for which the composite z-score was 0.345 in test [1]; 0.414 in test [3]; -0.216 in test [4]; -0.224 in test [5]; -0.124 in [6]; -0.182 in test [7]. Also, the composite z-score in [8] was -0.147; in test [9], 0.781; in [10] it was 0.365. Further, in [2], the z-score is -2.09.
